From PubChem BioAssay come the findings set out here.

Assay [1] can be described thus: HepG2 liver cancer cell viability effects, profiling panel, resazurin fluorescence, 24 h, PK04 Diversity Set (AID 1172). Also: test concentration not given here. As to conditions: higher = more signal.
Assay [2] can be described thus: basal S. cerevisiae growth modulation, no modifier, primary screen, OD600, strain BY4716, 24 h, basal condition (AID 1173). The following applies: OD600, 24 h, higher = more signal, called active from +8 up or from −8 down.
The nature of assay [3]: MM1S myeloma cell viability, profiling panel, resazurin fluorescence, basal, 24 h, PK04 Diversity Set (AID 1174).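 Also: MM1S multiple myeloma cell line; test concentration not given here.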 The following applies: higher = more signal, called active from +8 up or from −8 down.
Assay [4] addresses Dihydroorotate dehydrogenase (quinone), mitochondrial (Plasmodium falciparum (isolate 3D7)) (UniProt Q08210). Kind of assay: PfDHODH enzyme inhibitors, primary screen, biochemical, C-terminal His tag, absorbance 600 nm (AID 1175).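 Also: recombinant parasite enzyme with a five histidine tag at its C terminus; test concentration not given here.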 The following applies: DCIP absorbance 600 nm, higher = more signal, called active from +8 up or from −8 down.
Assay [5] can be described thus: P. aeruginosa biofilm formation inhibitors, primary screen, strain PAO1, LB-PBS medium, absorbance 600 nm (AID 1176). Also: test concentration not given here. As to conditions: P. aeruginosa PAO1 growth/biofilm, A600, 12 h; higher = more signal.
A short description of assay [6]: S. cerevisiae RM11-1a growth modifiers, primary screen, strain RM11-1a, OD600, basal, 24 h (AID 1177).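 Also: cultures grown under basal conditions with no added stressor; test concentration not given here.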 The following applies: OD600, 24 h, higher = more signal, called active from +8 up or from −8 down.
Assay [7] can be described thus: E. coli acrAB mutant growth effects, primary screen, E. coli filamentation inducers, strain DRC39, OD650, 24 h (AID 1178).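 Also: growth measured as culture turbidity by optical density at 650 nm; test concentration not given here.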 The following applies: higher = more signal, called active from +8 up or from −8 down.
Assay [8] in a line: E. coli acrAB mutant growth effects, primary screen, E. coli filamentation inducers, strain DRC39, OD650, 48 h (AID 1179).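 Also: screen aims at cell division blockers that make cells filament.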 The following applies: E. coli DRC39 delta-acrAB growth, higher = more signal, called active from +8 up or from −8 down.
Assay [9] is described as follows: RPMI8226 myeloma cell viability, profiling panel, resazurin fluorescence, basal, 24 h, PK04 Diversity Set (AID 1180).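 Also: RPMI8826 multiple myeloma cell line at 5000 cells per well; test concentration not given here.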 The following applies: higher = more signal.
The target in assay [10] is E3 ubiquitin-protein ligase XIAP (Homo sapiens) (UniProt P98170). Put plainly: XIAP binders, primary screen, biophysical, small-molecule microarray, fluorescence 635 nm (AID 1181).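 Also: score merges 667 nm emission and signal to noise over triplicate slides.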 The following applies: small-molecule microarray binding, higher = more signal.
E3 ubiquitin-protein ligase XIAP (Homo sapiens), sequence (P98170 whole entry, looked up): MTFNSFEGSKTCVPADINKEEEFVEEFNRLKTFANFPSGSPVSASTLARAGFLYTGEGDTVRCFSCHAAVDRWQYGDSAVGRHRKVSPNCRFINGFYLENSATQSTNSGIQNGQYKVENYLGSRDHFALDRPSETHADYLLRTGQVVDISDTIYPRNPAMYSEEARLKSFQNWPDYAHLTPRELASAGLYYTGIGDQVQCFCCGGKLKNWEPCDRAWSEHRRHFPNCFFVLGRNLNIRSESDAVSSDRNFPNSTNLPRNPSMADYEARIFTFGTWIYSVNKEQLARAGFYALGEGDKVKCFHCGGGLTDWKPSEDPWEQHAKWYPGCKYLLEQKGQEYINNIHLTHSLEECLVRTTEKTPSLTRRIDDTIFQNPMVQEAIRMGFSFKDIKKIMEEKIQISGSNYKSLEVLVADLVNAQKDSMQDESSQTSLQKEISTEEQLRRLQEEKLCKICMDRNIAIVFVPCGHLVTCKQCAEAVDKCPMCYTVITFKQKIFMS

Active and inactive are the calls of the source. Unless noted, no rule for the calls is given here.

Dihydroorotate dehydrogenase (quinone), mitochondrial (Plasmodium falciparum (isolate 3D7)), sequence (Q08210 whole entry, looked up): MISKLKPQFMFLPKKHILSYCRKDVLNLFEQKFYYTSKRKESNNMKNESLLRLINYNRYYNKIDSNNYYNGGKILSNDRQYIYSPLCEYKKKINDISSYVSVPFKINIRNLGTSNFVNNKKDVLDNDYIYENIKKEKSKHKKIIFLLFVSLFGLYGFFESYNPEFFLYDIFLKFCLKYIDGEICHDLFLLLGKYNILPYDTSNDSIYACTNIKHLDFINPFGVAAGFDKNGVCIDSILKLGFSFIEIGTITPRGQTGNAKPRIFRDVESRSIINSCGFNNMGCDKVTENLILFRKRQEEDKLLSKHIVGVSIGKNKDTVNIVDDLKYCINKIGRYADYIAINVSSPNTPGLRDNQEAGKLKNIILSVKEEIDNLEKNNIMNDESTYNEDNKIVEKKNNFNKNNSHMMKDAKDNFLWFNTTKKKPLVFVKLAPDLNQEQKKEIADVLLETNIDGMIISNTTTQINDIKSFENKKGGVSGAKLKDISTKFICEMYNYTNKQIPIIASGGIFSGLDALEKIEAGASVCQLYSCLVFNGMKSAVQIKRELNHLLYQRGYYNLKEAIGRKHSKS

Consider `CC(=O)OCC1C2CC[C@H]3C(OCc4ccc(F)cc4C(F)(F)F)OC[C@]4(C)[C@H]3C2=C(CN4C(=O)OC(C)(C)C)[C@H](C)C1COC(C)=O` (stereo not given in full), for which the z-score in assay [1] was -1.11; in assay [2], 1.69 (inactive); in [3] it was -1.34 (inactive); in [5], 1.14 (inactive); in [6], 1.93 (inactive); in assay [7], -1.47 (inactive). Besides, the z-score in assay [8] is -0.748 (inactive); in [9] it was -1.18. Also, the results for the composite z-score in [4] and in assay [10] were 0.182 (inactive) and 0.691, respectively.

Consider `CC(C)C[C@H]1NC(=O)C([C@@H](C)OCc2ccccc2)NC(=O)[C@@]23C(=O)N[C@@H](Cc4ccccc4)C2[C@H](C)[C@@]2(C)O[C@H]2C3/C=C/C/C=C\CNC1=O` (stereo not given in full), for which the z-score in [1] is -0.662; in assay [2], -0.0256 (inactive); in assay [3], -0.521 (inactive); in [5] it was 0.294 (inactive); in [6], -0.3 (inactive); in assay [7] it was 0.12 (inactive). Besides, the figures for the z-score in assay [8] and in [9] were -0.0809 (inactive) and -0.0732, respectively. For the same molecule, the composite z-score was -0.116 (inactive) in assay [4] and 0.172 in assay [10].

Regarding `CC(C)(C)N1CC=CC23O[C@@H]4/C=C\CCCOC(=O)C4[C@H]2C(=O)N(CCCCCO)[C@@H]3C1=O` (stereo not given in full), the z-score in assay [1] is -0.144; in assay [2] it was 0.309 (inactive); in [3], 0.0676 (inactive); in assay [5] it was 0.481 (inactive); in assay [6] it was -0.746 (inactive); in assay [7], 0.0531 (inactive). The z-score is -0.0503 (inactive) in assay [8] and -0.119 in assay [9]. Besides, the composite z-score in [4] is -0.22 (inactive); in assay [10], -0.11.

Regarding `COc1ccc(C(O)C2C=CC3C(=O)N(C)C(=O)C3N2N(c2ccccc2)c2ccccc2)cc1` (stereo not given), the z-score in assay [1] was -0.326; in [2] it was 0.405 (inactive); in assay [3] it was -1.61 (inactive); in assay [5], 0.971 (inactive); in [6], 0.279 (inactive); in assay [7], -0.41 (inactive). Moreover, the values for the z-score in assay [8] and in assay [9] were 0.0882 (inactive) and -1.29, respectively. The composite z-score in assay [4] was -0.472 (inactive); in assay [10], -0.0772.

As for `NC(=O)NCC#Cc1ccc2c(c1)[C@]1(C(=O)N2)[C@H](c2ccc(OCCO)cc2)N2[C@H](c3ccccc3)[C@H](c3ccccc3)OC(=O)[C@H]2[C@@H]1C(=O)NC[C@H](O)c1ccccc1`, the z-score was 1.12 in assay [1]; 1.63 (inactive) in [2]; 0.473 (inactive) in [3]; 0.489 (inactive) in assay [5]; 2.58 (inactive) in assay [6]; 0.826 (inactive) in assay [7]. The z-score was 0.107 (inactive) in [8] and 1.29 in assay [9]. The results for the composite z-score in assay [4] and in assay [10] were -0.256 (inactive) and 0.0697, respectively.

With `COCCOC(=O)N1C(=O)[C@@]2(c3cc(C#CCC(C(=O)OC)C(=O)OC)ccc31)[C@H](C(=O)Nc1nc3ccccc3s1)[C@H]1C(=O)O[C@H](c3ccccc3)[C@H](c3ccccc3)N1[C@@H]2c1ccc(O)cc1`, the z-score in [1] was -0.218; in [2] it was 0.945 (inactive); in assay [3], -0.0585 (inactive); in assay [5] it was 0.678 (inactive); in assay [6] it was 0.404 (inactive); in assay [7] it was 0.378 (inactive). The figures for the z-score in assay [8] and in assay [9] were -0.186 (inactive) and -0.577, respectively. For the same molecule, the composite z-score in assay [4] is 0.863 (inactive); in assay [10], 0.286.

For `CC1CC/C=C\[C@H]2OC34C=CCN(c5ccc6ccccc6c5)C(=O)[C@H]3N(C(C)CO)C(=O)[C@@H]4C2C(=O)O1` (stereo not given in full), the z-score in assay [1] is -0.0727; in assay [2] it was -0.36 (inactive); in assay [3], -0.304 (inactive); in [5] it was -0.236 (inactive); in assay [6], 0.853 (inactive); in [7] it was 0.0825 (inactive). The z-score in assay [8] was 0.509 (inactive); in assay [9], 0.762. The composite z-score was 0.631 (inactive) in assay [4] and -0.208 in assay [10].

As for `COc1ccc([Si](C)(C)[C@H]2[C@H](CCO)O[C@@]3(C(=O)N(Cc4cccc(N5C(=O)c6ccccc6Oc6ccccc65)c4)c4ccccc43)[C@@H]2C)cc1`, the z-score in assay [1] is -1.86; in [2], -0.653 (inactive); in [3], -2.97 (inactive); in assay [5], 1.01 (inactive); in assay [6], 3.62 (inactive); in assay [7], 1.42 (inactive). The z-score in [8] was 0.597 (inactive); in assay [9], -4.05. Further, the results for the composite z-score in assay [4] and in assay [10] were 0.75 (inactive) and -0.115, respectively.

In the case of `CN(C)CCCC[C@@H]1NC(=O)[C@@H]2C[C@H](C(=O)NCCCCCN)[C@H](c3cccc(OCCO)c3)N2C1=O`, the z-score in assay [1] is 0.881; in assay [2], -0.985 (inactive); in assay [3], 1.49 (inactive); in assay [5], 0.531 (inactive); in [6], -2.59 (inactive); in assay [7], 2.01 (inactive). Further, the z-score in assay [8] was 2.02 (inactive); in [9], 0.819. Also, the composite z-score in [4] was -0.417 (inactive); in assay [10] it was -0.184.

For the molecule `NC(=O)N1C(=O)C2C(C1=O)C1C=C(CCCO)C2C(c2ccc(CN3CCCC3)cc2)N1Cc1cc2c(cc1Br)OCO2` (stereo not given), the z-score in assay [1] is -0.766; in assay [2], -0.222 (inactive); in assay [3], -1.29 (inactive); in assay [5], 0.792 (inactive); in assay [6], -0.572 (inactive); in assay [7], -0.672 (inactive). Further, the z-score was -0.299 (inactive) in [8] and -1.5 in [9]. Also, the values for the composite z-score in assay [4] and in assay [10] were 0.0032 (inactive) and 0.0251, respectively.

Consider `CN(C)CCCNC(=O)[C@@H]1c2ccccc2C(=O)N(Cc2ccccc2C(F)(F)F)[C@H]1c1ccc(CO)cc1`, for which the z-score in assay [1] is 0.788; in assay [2], -0.779 (inactive); in assay [3] it was 0.744 (inactive); in [5], -0.534 (inactive); in assay [6] it was 0.171 (inactive); in [7], 0.858 (inactive). For the same molecule, the z-score in assay [8] was 0.783 (inactive); in assay [9], 0.7. Also, the composite z-score was -0.0587 (inactive) in assay [4] and -0.0344 in assay [10].

Turning to `CCOC(=O)C1=CCC(c2cc3ccccc3[nH]2)N(CCN2CC(C(=O)OCC)=CCC2c2cc3ccccc3[nH]2)C1` (stereo not given), the z-score is -0.474 in assay [1]; 0.897 (inactive) in assay [2]; -1.98 (inactive) in assay [3]; 0.878 (inactive) in [5]; 0.614 (inactive) in [6]; 0.852 (inactive) in [7]. Further, the z-score in assay [8] was -0.732 (inactive); in assay [9], -0.458. Moreover, the composite z-score is 0.268 (inactive) in assay [4] and 1.16 in [10].

On to `CC(C)(C)N1CC=CC23O[C@@H]4C=CCCOC(=O)C4[C@H]2C(=O)N(CCCCCCO)[C@@H]3C1=O` (stereo not given in full), for which the z-score was 0.0735 in assay [1]; -0.437 (inactive) in [2]; -0.176 (inactive) in assay [3]; -0.456 (inactive) in [5]; 0.735 (inactive) in assay [6]; -0.0435 (inactive) in assay [7]. Besides, the results for the z-score in assay [8] and in [9] were 0.43 (inactive) and 0.382, respectively. In addition, the composite z-score in assay [4] is 0.713 (inactive); in assay [10], 0.189.
